According to PubChem BioAssay (NCATS):
Inconclusive results are not listed. Calls of active or inactive are those of the source. The call rests on the fitted dose curve; in most records, active means well fitted curve in the direction sought with a large enough effect; inconclusive means small, poorly fitted or top-dose-only effect, or another doubt; inactive means no such curve, though single readings can be large; an effect the other way counts as inactive or inconclusive.

Columns and labels:
[1] = qHTS of pediatric cancer cell lines to identify multiple opportunities for drug repurposing: Primary screen for TC32 cells (AID 1347089); further: nearly all actives have a fitted effect of over 60% in size; on activity change, negative = cytotoxic: on the % scale 0 is the no-effect control and ±100 the full control effect
Method in brief: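 Measured quantity: luminescence from CellTiter-Glo, reflecting metabolically active TC32 cells following 48 h of compound. Curves came straight from multi-point titrations, with 8 or 11 points in primary and 11 in confirmatory screening.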

[2] = qHTS of pediatric cancer cell lines to identify multiple opportunities for drug repurposing: Primary screen for DAOY cells (AID 1347090); further: nearly all actives have a fitted effect of over 55% in size;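 on activity change, negative = cytotoxic: series mostly up to about 46 µM; plate controls were DMSO for no effect and bortezomib for full effect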
Method in brief: (§1)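 Eight- or eleven-point concentration series, 48 h treatment at 37 degrees C in growth media; readout CellTiter-Glo luminescence. Potency and efficacy were taken from the concentration-response curves.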

[3] = qHTS of pediatric cancer cell lines to identify multiple opportunities for drug repurposing: Primary screen for A673 cells (AID 1347092); further: nearly all actives have a fitted effect of over 45% in size; on activity change, negative = cytotoxic: on the % scale 0 is the no-effect control and ±100 the full control effect
Method in brief: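 Cells are plated, rested 5 h, dosed by pintool, incubated 48 h, then lysed with CellTiter-Glo and read by luminescence. DMSO is the neutral control; bortezomib at 2.3 uM final is the positive control.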

[4] = qHTS of pediatric cancer cell lines to identify multiple opportunities for drug repurposing: Primary screen for SK-N-MC cells (AID 1347093);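 on activity change, negative = cytotoxic: series mostly up to about 46 µM; plate controls were DMSO neutral control for no effect and bortezomib for full effect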
Method in brief: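 Metabolically active cells were quantified by ATP-dependent luminescence (CellTiter-Glo, 15 min at room temperature) following 48 h treatment. Cells had been plated at 500-1,000 per well and settled for 5 h beforehand.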

[5] = qHTS of pediatric cancer cell lines to identify multiple opportunities for drug repurposing: Primary screen for BT-37 cells (AID 1347094);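 on activity change, negative = cytotoxic: series mostly up to about 57 µM; plate controls were DMSO for no effect and bortezomib for full effect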
Method in brief: (§2)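 Following a 5-hour attachment period, cells at 500-1,000/well received compounds and were cultured for 48 hours. CellTiter-Glo was added and luminescence read to estimate viable, metabolically active cells.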

[6] = qHTS of pediatric cancer cell lines to identify multiple opportunities for drug repurposing: Primary screen for NB-EBc1 cells (AID 1347095);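 on activity change, negative = cytotoxic: plate controls were DMSO neutral control for no effect and bortezomib for full effect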
Method in brief: as §2

[7] = qHTS of pediatric cancer cell lines to identify multiple opportunities for drug repurposing: Primary screen for SJ-GBM2 cells (AID 1347091);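 on activity change, negative = cytotoxic: plate controls were DMSO neutral control for no effect and bortezomib for full effect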
Method in brief: as §1
Potency means the concentration at half of the fitted maximal effect.

C=CCn1c(=O)c2cnc(Nc3ccc(N4CCN(C)CC4)cc3)nc2n1-c1cccc(C(C)(C)O)n1
active: Potency [1] 2620 nM | Potency [2] 372 nM | Potency [3] 74.3 nM | Potency [4] 83.3 nM | Potency [5] 611 nM | Potency [6] 209 nM

Cn1c(CNc2ccc(C(=N)N)cc2)nc2cc(C(=O)N(CCC(=O)O)c3ccccn3)ccc21
inactive: Potency [1] | Potency [2] | Potency [7] | Potency [5] | Potency [6]

CCN(CC)CCNC(=O)c1ccc2nc(-c3ccccc3)c(-c3ccc(CN4CCC(n5c(=O)[nH]c6ccccc65)CC4)cc3)nc2c1
active: Potency [1] 18600 nM | Potency [2] 23500 nM | Potency [3] 1180 nM | Potency [4] 2640 nM | Potency [5] 10900 nM

Nc1nc(-c2nn(Cc3ccccc3F)c3ncccc23)nc(N)c1N1CCOCC1
inactive: Potency [1] | Potency [2] | Potency [7] | Potency [5] | Potency [6]

CCOc1ccccc1OCCNC(C)Cc1ccc(OC)c(S(N)(=O)=O)c1 (stereo unspecified)
inactive: Potency [1] | Potency [2] | Potency [3] | Potency [4] | Potency [5] | Potency [6]

NC(=O)c1cccc2cn(-c3ccc([C@@H]4CCCNC4)cc3)nc12
inactive: Potency [2]
active: Potency [1] 20800 nM | Potency [3] 1870 nM | Potency [4] 8330 nM | Potency [6] 6620 nM

CNC(=O)c1c(F)cccc1Nc1nc(Nc2cc3c(cc2OC)CCN3C(=O)CN(C)C)nc2[nH]ccc12
active: Potency [1] 5870 nM | Potency [2] 118 nM | Potency [3] 93.5 nM | Potency [4] 14.8 nM | Potency [6] 332 nM

COc1ccc(CC2c3cc(OC)c(OC)cc3CC[N+]2(C)CCC(=O)OCCCCCOC(=O)CC[N+]2(C)CCc3cc(OC)c(OC)cc3C2Cc2ccc(OC)c(OC)c2)cc1OC (stereo unspecified)
inactive: activity change, negative = cytotoxic [1] -1.18% [at 9.17 µM] | activity change, negative = cytotoxic [2] -5.91% [at 9.22 µM] | activity change, negative = cytotoxic [3] -4.72% [at 9.22 µM] | activity change, negative = cytotoxic [4] -16.8% [at 9.22 µM] | activity change, negative = cytotoxic [5] 6.03% [at 11.5 µM] | activity change, negative = cytotoxic [6] 16.9% [at 9.22 µM]

COc1cc(C)c(Sc2cnc(NC(=O)c3ccc(CNC(C)C(C)C)cc3)s2)cc1C(=O)N1CCN(C(C)=O)CC1 (stereo unspecified)
active: Potency [1] 7390 nM | Potency [2] 14800 nM | Potency [7] 18700 nM | Potency [4] 2090 nM | Potency [6] 18700 nM

CN1CCN(c2cc(C(=O)Nc3ccc4c(c3)-c3c(c(C(N)=O)nn3-c3ccc(F)cc3)CC4)c(Cl)cn2)CC1
active: Potency [2] 11800 nM | Potency [3] 2350 nM | Potency [5] 24300 nM
inactive: Potency [1]

COC(=O)c1ccc2c(C(=Nc3ccc(N(C)C(=O)CN4CCN(C)CC4)cc3)c3ccccc3)c(O)[nH]c2c1
active: Potency [1] 10400 nM | Potency [2] 590 nM | Potency [7] 16600 nM | Potency [5] 3850 nM | Potency [6] 2090 nM

O=C(C=Cc1cccnc1)NCCCCC1CCN(C(=O)c2ccccc2)CC1
active: Potency [1] 4.7 nM | Potency [7] 16.6 nM | Potency [6] 11.8 nM
inactive: Potency [2]

CNC(=O)c1nn(C)c2c1C(C)(C)Cc1cnc(Nc3ccc(N4CCN(C)CC4)cc3)nc1-2
active: Potency [1] 2620 nM | Potency [2] 11800 nM | Potency [4] 590 nM | Potency [5] 1720 nM | Potency [6] 2350 nM

CCNC(=O)Nc1ccc2ncc(Nc3ccc(C)cc3)nc2n1
active: Potency [1] 1860 nM | Potency [2] 37.2 nM | Potency [4] 5.3 nM | Potency [5] 24300 nM | Potency [6] 18700 nM

COc1cc(C(C)C)c2c(c1)S(=O)(=O)N(COc1cc(=O)n3cccc(OCCN4CCCCC4)c3n1)C2=O
active: Potency [7] 26400 nM | Potency [3] 7430 nM | Potency [4] 3720 nM
inactive: Potency [1]

C1=CCOCc2cc(ccc2OCCN2CCCC2)Nc2nccc(n2)-c2cccc(c2)OCC1
active: Potency [1] 14700 nM | Potency [2] 14800 nM | Potency [5] 12200 nM | Potency [6] 7430 nM

COc1ccc(-c2cc3c(C)nc(N)nc3n(C3CCC(OCCO)CC3)c2=O)cn1 (stereo unspecified)
active: Potency [1] 186 nM | Potency [2] 118 nM | Potency [3] 93.5 nM | Potency [4] 5.3 nM | Potency [5] 243 nM | Potency [6] 59 nM

C=C1C(=CC=C2CCC[C@]3(C)[C@@H]([C@H](C)C=C[C@H](C)C(C)C)CC[C@@H]23)C[C@@H](O)C[C@@H]1O
active: Potency [1] 11700 nM | Potency [2] 1870 nM | Potency [7] 743 nM | Potency [4] 469 nM | Potency [5] 968 nM | Potency [6] 526 nM

CCCNC(=O)Nc1ccc(Oc2ncnc3cc(OC)c(OC)cc23)cc1Cl
inactive: Potency [1] | Potency [2] | Potency [3] | Potency [4] | Potency [5]

CC(C)CC(=O)Nc1n[nH]c2c1CN(C(=O)C1CCN(C)CC1)C2(C)C
active: Potency [1] 5870 nM | Potency [2] 11800 nM | Potency [4] 52.6 nM | Potency [5] 485 nM

COc1cccc(Nc2c(C(N)=O)cnc3c(C)cc(S(=O)(=O)c4cccc(C(=O)N(C)C)c4)cc23)c1
inactive: Potency [1] | Potency [2] | Potency [3] | Potency [5] | Potency [6]
active: Potency [4] 6450 nM

CCCCN1CCC(CNC(=O)c2c3n(c4ccccc24)CCCO3)CC1
active: Potency [2] 1870 nM | Potency [4] 4690 nM | Potency [6] 13200 nM
inactive: Potency [1]

Cc1ccc(CN2CCNCC2)cc1NC(=O)CNc1ccc(F)c(F)c1
inactive: Potency [1] | Potency [2] | Potency [3] | Potency [4] | Potency [5] | Potency [6]
